In the library only some 6.2% were active in any assay of this set; here they are far more common.
Marburg entry inh: qHTS for inhibitors of binding or entry into cells for Marburg Virus | Marburg virus pseudotyped entry inhibition, cell reporter | Potency, µM (top dose mostly 37.8 µM), usual class: inhibitors | 300,000 compounds, 1.8% hits; calls by dose curve; tested in HEK293 cells
Lassa entry inh: qHTS for Inhibitors of binding or entry into cells for Lassa Virus. Lassa virus pseudotype entry inhibition, cell reporter. Potency, µM (series often up to 37.9 µM), hits mostly inhibitors. 300,000 compounds, 1.2% hits. AID 540256, 2011; calls by dose curve; tested in HEK293 cells; note: nearly all actives have a fitted effect of over 50% in size
FMDV antiviral: High Throughput Screening for Foot and Mouth Disease Virus Antivirals. AID 1159524, 2015. Potency, µM (highest dose often 57.9 µM), most hits filed as inhibitors. FMDV antiviral cell-based qHTS. 410,000 compounds, 1.2% hits; calls by dose curve; tested in HEK293T cells; note: read-out not given here; nearly all actives have a fitted effect of over 45% in size
HCMV antiviral: qHTS Assay for inhibitors of the human cytomegalovirus (HCMV). HFF cells, HCMV-luciferase reporter, 72 h; stronger effect = lower value. activity change, negative = inhibition, % at 57.5 µM. 410,000 compounds, 4.5% hits; in the data active = activity change below about -60%; inconclusive = no clear call, values can overlap the other calls; inactive = above about -39%
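Inhibition of viral replication was scored as loss of reporter luminescence in HFFs infected with HCMV-luciferase (MOI 1 PFU/cell) for 72 h; compounds tested at 2 doses, normalized to buffer and Salinomycin controls.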
Numbers stand for hits; ! = not active in a repeat.

Oc1ccccc1C1CCCCC1c1ccccc1 (stereo unspecified) was read as Marburg entry inh inactive, Lassa entry inh inactive, FMDV antiviral inactive and HCMV antiviral -68.
Screening CCOC(=O)c1snc2c(=O)[nH]cnc12 returned Marburg entry inh inconclusive, Lassa entry inh inactive, FMDV antiviral inactive and HCMV antiviral inactive.
CCCc1ccc(C(=O)NC(=O)c2ccccc2O)cc1 was read as Marburg entry inh 8.9µM, Lassa entry inh 10µM, FMDV antiviral inconclusive and HCMV antiviral -89.
`O=C(COC(=O)CCc1ccc(S(=O)(=O)N2CCOCC2)cc1)Nc1ccc(Cl)cn1` gave Marburg entry inh 0.794µM!, Lassa entry inh inactive, FMDV antiviral inactive and HCMV antiviral inactive.
Screening CCOc1ccc(Cc2c(C)[nH]c3ccc(C(=O)O)cc3c2=S)cc1 returned Marburg entry inh inactive, Lassa entry inh inconclusive, FMDV antiviral inactive and HCMV antiviral -79.
For CCCCn1c(CN(C)Cc2ccccc2)nc2c1c(=O)n(C)c(=O)n2C the results were Marburg entry inh inconclusive, Lassa entry inh inactive, FMDV antiviral inconclusive and HCMV antiviral inconclusive.
CCSc1nc2n(n1)C(c1ccc(Cl)cc1Cl)C(C(=O)Nc1ccccc1C)=C(C)N2 (stereo unspecified) was read as Lassa entry inh inactive, FMDV antiviral inactive and HCMV antiviral -90.6.
Screening CCCCOc1ccc(C(=O)Nc2ccc(S(=O)(=O)Nc3onc(C)c3C)cc2)cc1 returned HCMV antiviral inactive.
For CN(CC(=O)O)S(=O)(=O)/C=C/c1ccccc1 the results were Marburg entry inh inactive, Lassa entry inh inactive, FMDV antiviral inactive and HCMV antiviral inconclusive.
CCOC(=O)N1CCc2c(sc(NC(=O)c3ccc(S(=O)(=O)N4CCCC4)cc3)c2C#N)C1 was read as FMDV antiviral 18µM and HCMV antiviral inactive.
For Cn1cc([N+](=O)[O-])c(C(=O)Nc2ccc3c(C(F)(F)F)cc(=O)oc3c2)n1 the results were FMDV antiviral inactive and HCMV antiviral -99.
CCC(O)(CC)C(=O)NN(C(=O)CCl)c1ccccc1 was read as Marburg entry inh inconclusive, Lassa entry inh inactive, FMDV antiviral inconclusive and HCMV antiviral -94.
`Cc1cc(/C=N\NC(=O)c2cccs2)c(C)n1-c1ccc2ncccc2c1` gave Marburg entry inh inconclusive, Lassa entry inh 10µM, FMDV antiviral inactive and HCMV antiviral inactive.
Screening Cc1cc(C)c2c(NC(=O)CCl)nn(C)c2n1 returned Marburg entry inh inconclusive, Lassa entry inh inconclusive, FMDV antiviral inconclusive and HCMV antiviral -110.
For CC1C(=O)C(C)(C)C(=O)OC1c1ccccc1 (stereo unspecified) the results were FMDV antiviral inactive and HCMV antiviral inactive.
`O=C(NC(=S)Nc1cccc2[nH]ncc12)c1ccccc1` gave Marburg entry inh inconclusive, Lassa entry inh inactive, FMDV antiviral inactive and HCMV antiviral -61.6.
`COc1cc(NC(=O)CCCN2C(=O)CCn3nc(-c4cn(C)c5ccccc45)cc32)cc(OC)c1` gave Lassa entry inh inactive, FMDV antiviral inconclusive and HCMV antiviral inactive.
Screening C=CCNC(=O)C(=O)Nc1ccc2c(c1)N(S(=O)(=O)c1cccs1)CCC2 returned Marburg entry inh inconclusive, Lassa entry inh 8.9µM, FMDV antiviral inactive and HCMV antiviral inactive.
CCN(CC)S(=O)(=O)c1cccc(-c2nnc(SCCOc3ccccc3)o2)c1 was read as Marburg entry inh inconclusive, Lassa entry inh 10µM, FMDV antiviral inconclusive and HCMV antiviral -68.
For O=C(NCCn1ccc2ccccc21)c1cccc([N+](=O)[O-])c1 the results were Marburg entry inh inactive, Lassa entry inh inactive, FMDV antiviral inactive and HCMV antiviral -80.
For Cc1cc(C)c(S(C)(=O)=O)c(S(=O)(=O)c2ccc(Cl)cc2)n1 the results were Marburg entry inh inactive, Lassa entry inh inactive, FMDV antiviral inactive and HCMV antiviral -98.
Screening NS(=O)(=O)c1ccc(CCNc2nc(CN3CCCCC3)nc3sc4c(c23)CCC4)cc1 returned Marburg entry inh 21µM, Lassa entry inh inactive, FMDV antiviral inactive and HCMV antiviral inactive.
Screening COc1ccc(Cl)cc1NC(=O)CSc1c2c(nc3ccccc13)CCC2 returned Marburg entry inh inactive, Lassa entry inh inactive, FMDV antiviral inconclusive and HCMV antiviral -69.6.
`O=S(=O)(O)c1ccc(N=Nc2ccccc2)cc1` gave Marburg entry inh inactive, Lassa entry inh inactive, FMDV antiviral inactive and HCMV antiviral inactive.
CCCc1[nH]nc2c1C(c1cn[nH]c1-c1ccc(F)cc1)C(C#N)=C(N)O2 (stereo unspecified) was read as Marburg entry inh inactive, Lassa entry inh inconclusive and FMDV antiviral inactive.
Screening COc1ccc(/C=C(/C#N)C(=O)NC2CCCCC2)cc1Br returned Marburg entry inh inconclusive, Lassa entry inh inactive, FMDV antiviral inactive and HCMV antiviral inactive.
For O=C1/C(=C/c2cccnc2)SC(=NCc2ccccc2)N1Cc1ccccc1 the results were Marburg entry inh inconclusive, Lassa entry inh inactive, FMDV antiviral inactive and HCMV antiviral inactive.
O=[N+]([O-])c1ccc(/C=N/n2cnc3ccccc32)s1 was read as Marburg entry inh inconclusive, Lassa entry inh inconclusive, FMDV antiviral inactive and HCMV antiviral inactive.
N/C(=N\OC(=O)c1ccc(Cl)cc1Cl)c1ccncc1 was read as FMDV antiviral inactive and HCMV antiviral inactive.
For CCOc1cccc(=NC2CCCCC2)c2c(C)n(C)c(C)c12 the results were Marburg entry inh inconclusive, Lassa entry inh inactive, FMDV antiviral 11µM and HCMV antiviral -110.
CC(=O)N1Cc2cc(C(=O)NCC(F)(F)F)nc(-c3cccc(-c4cccnc4)c3)c2[C@H]1CCO was read as FMDV antiviral inactive and HCMV antiviral inactive.
For CC(=NNC(=S)Nc1ccccc1)c1ccccn1 the results were FMDV antiviral inactive and HCMV antiviral -98.
Screening c1ccc(CNc2nc(-c3cccnc3)nc3ccccc23)cc1 returned FMDV antiviral inconclusive and HCMV antiviral inactive.
CCOC(=O)c1ccc(NC(=O)C2CC2)cc1 was read as Marburg entry inh inactive, Lassa entry inh inactive, FMDV antiviral inactive and HCMV antiviral inactive.
Screening O=C(c1ccc(N2CCN(C(=O)c3ccccc3)CC2)cc1)c1cccc(F)c1 returned Marburg entry inh inconclusive, Lassa entry inh inactive, FMDV antiviral inactive and HCMV antiviral inactive.
CN(C)P(=NC(=O)COc1ccc(Cl)cc1Cl)(N(C)C)N(C)C was read as Marburg entry inh inactive, Lassa entry inh inactive, FMDV antiviral inconclusive and HCMV antiviral inconclusive.
Screening COc1ccccc1CNc1nc(NCc2ccccc2F)c2sccc2n1 returned FMDV antiviral 28.2µM.
Screening CC12CCC3(CC1CCC1OC12)OCCO3 (stereo unspecified) returned Marburg entry inh inactive, Lassa entry inh inactive, FMDV antiviral inactive and HCMV antiviral inactive.
For O/C(=C\c1ccc2ccccc2n1)c1ccncc1 the results were FMDV antiviral inactive and HCMV antiviral -101.

Bioassay records from PubChem.
